# Measurements as given in PubChem BioAssay (EPA / NIEHS).
# Calls of active or inactive are those of the source. Rule for the calls: active = hit-call score of the fitted dose curve at least 0.9, where 1 is the maximum; inactive = score below 0.9.
# Experiment: ATG_TCF_b_cat_CIS: Attagene CIS-FACTORIAL HepG2 Assay for human T-Cell-Factor with beta-catenin (TCF/b-cat) (AID 2282965)
# Details: HepG2 TCF/beta-catenin cis-reporter transcription, actives raise or lower the signal
# Procedure, shortened: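 Measured: reporter mRNA in HepG2 transiently transfected with cis-promoter reporter units, 24 h after chemical addition. Fitting was bidirectional, DMSO as negative control.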
SMILES,outcome,AC50
CCCCNC(=O)NS(=O)(=O)c1ccc(N)cc1,inactive,
CCOC(=O)c1ccccc1OC,inactive,
CCCCCCCCCCN,inactive,
CC(C)(CO)[N+](=O)[O-],inactive,
CC1(C)C(=O)N(Br)C(=O)N1Cl,inactive,
COc1ccc(O)cc1,inactive,
CC(=O)Nc1ccc(CC(=O)O)cc1,inactive,
CC(C)C1CCC(O)CC1 (configuration not stated),inactive,
C=C(C)C(=O)O,inactive,
CCCCCNCCCCC,inactive,
COc1cc(C=O)ccc1OC(=O)C(C)C,inactive,
O=C[C@H](O)[C@H](O)[C@H](O)CO,inactive,
CCCCOCCOCCOCCOCCO,inactive,
C=C[Si](OCC)(OCC)OCC,inactive,
CCCCCCOC(=O)CCCCC,inactive,
COC(C)CCO (configuration not stated),,187 µM (active)
OCCOc1cccc(OCCO)c1,inactive,
C=C(C)[C@@H]1CC[C@@H](C)C[C@@H]1O,inactive,
Cc1ccc(C(C)C)cc1O,inactive,

SMILES,outcome,AC50
CC(=O)[O][Al][O]C(C)=O,inactive,
CCCCCCCCCCCCCCCC(=O)O,inactive,
CC(=O)c1c(C)cc(C(C)(C)C)cc1C,inactive,
CCCCCCCCCCCCCCCC(=O)OC[C@H](O)[C@H]1OC(=O)C(O)=C1O,,168 µM (active)
C=C(C)C(=O)O[C@H]1C[C@@H]2CC[C@@]1(C)C2(C)C,,138 µM (active)
CCCCCOC(=O)CCC,inactive,
Nc1nc2ccc([N+](=O)[O-])cc2s1,inactive,
CCCCCCCCCCCCCOS(=O)(=O)O,inactive,
CCCCN,inactive,
CC(C)=CCO,inactive,
NCCCCCCN,inactive,
C=C(C)C(=O)Nc1ccc(Cl)c(Cl)c1,inactive,
O=S(=O)(O)NC1CCCCC1,inactive,
CC(C)C(C)(C)C(C)(C)C(C)(C)S,inactive,
C=C(C)C1CCC(C)CC1O (configuration not stated),inactive,
CC(C)[C@@H]1CC[C@@H](C)CC1=O,inactive,
CCCCCC(CO)CCC (configuration not stated),inactive,
O=c1[nH]c(=O)n([C@H]2CCCO2)cc1F,inactive,
